{"source": "paper PMC5540273", "about": "(PLoS ONE, 2017);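 also: KINOMEscan kinase panel screen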", "conditions_in_all_cases": "concentration: 1 μM,replicates: in singlicate; n = 1", "key": {"PCTK2": {"tested_on": "T1, PCTK2", "T1 construct": "gene CDK17"}, "PCTK3": {"tested_on": "T2, PCTK3", "T2 construct": "gene CDK18"}, "PDGFRA": {"tested_on": "PDGFRA"}, "PDGFRB": {"tested_on": "PDGFRB"}, "PDPK1": {"tested_on": "PDPK1"}, "PFTAIRE2": {"tested_on": "PFTAIRE2"}, "PFTK1": {"tested_on": "T3, PFTK1", "T3 construct": "gene CDK14"}, "PHKG1": {"tested_on": "PHKG1"}, "PHKG2": {"tested_on": "PHKG2"}, "PIK3C2B": {"tested_on": "PIK3C2B"}}}
{"smiles": "CC(C(=O)NC1CCN(c2ccnc(Nc3ccc(F)cc3)n2)C1)c1ccc(Cl)cc1", "note": "(stereo not shown) [GSK1379713]", "values": [{"measurement": "%Inh", "setting": "PCTK2", "result": 0, "unit": "%"}, {"measurement": "%Inh", "setting": "PCTK3", "result": 12, "unit": "%"}, {"measurement": "%Inh", "setting": "PDGFRA", "result": 3, "unit": "%"}, {"measurement": "%Inh", "setting": "PDGFRB", "result": 7, "unit": "%"}, {"measurement": "%Inh", "setting": "PDPK1", "result": 0, "unit": "%"}, {"measurement": "%Inh", "setting": "PFTAIRE2", "result": 24, "unit": "%"}, {"measurement": "%Inh", "setting": "PFTK1", "result": 2, "unit": "%"}, {"measurement": "%Inh", "setting": "PHKG1", "result": 0, "unit": "%"}, {"measurement": "%Inh", "setting": "PHKG2", "result": 0, "unit": "%"}, {"measurement": "%Inh", "setting": "PIK3C2B", "result": 0, "unit": "%"}]}
{"smiles": "Cc1n[nH]c2cc(Nc3ccnc(Nc4cccc(CN5CCOCC5)c4)n3)ccc12", "note": "[GW682569]", "values": [{"measurement": "%Inh", "setting": "PCTK2", "result": 12, "unit": "%"}, {"measurement": "%Inh", "setting": "PCTK3", "result": 8, "unit": "%"}, {"measurement": "%Inh", "setting": "PDGFRA", "result": 75, "unit": "%"}, {"measurement": "%Inh", "setting": "PDGFRB", "result": 95.4, "unit": "%"}, {"measurement": "%Inh", "setting": "PDPK1", "result": 0, "unit": "%"}, {"measurement": "%Inh", "setting": "PFTAIRE2", "result": 7, "unit": "%"}, {"measurement": "%Inh", "setting": "PFTK1", "result": 20, "unit": "%"}, {"measurement": "%Inh", "setting": "PHKG1", "result": 0, "unit": "%"}, {"measurement": "%Inh", "setting": "PHKG2", "result": 0, "unit": "%"}, {"measurement": "%Inh", "setting": "PIK3C2B", "result": 0, "unit": "%"}]}
{"smiles": "Cc1nnc(-c2ccc3occ(-c4ccc(S(C)=O)cc4)c3n2)o1", "note": "(stereo not shown)", "values": [{"measurement": "%Inh", "setting": "PCTK2", "result": 2, "unit": "%"}, {"measurement": "%Inh", "setting": "PCTK3", "result": 0, "unit": "%"}, {"measurement": "%Inh", "setting": "PDGFRA", "result": 0, "unit": "%"}, {"measurement": "%Inh", "setting": "PDGFRB", "result": 0, "unit": "%"}, {"measurement": "%Inh", "setting": "PDPK1", "result": 2, "unit": "%"}, {"measurement": "%Inh", "setting": "PFTAIRE2", "result": 0, "unit": "%"}, {"measurement": "%Inh", "setting": "PFTK1", "result": 0, "unit": "%"}, {"measurement": "%Inh", "setting": "PHKG1", "result": 0, "unit": "%"}, {"measurement": "%Inh", "setting": "PHKG2", "result": 16, "unit": "%"}, {"measurement": "%Inh", "setting": "PIK3C2B", "result": 0, "unit": "%"}]}
{"smiles": "COc1cccc(CNC(=O)NC2CCN(c3ccnc(Nc4cc(OC)c(OC)c(OC)c4)n3)C2)c1", "note": "(stereo not shown) [GSK1379765]", "values": [{"measurement": "%Inh", "setting": "PCTK2", "result": 0, "unit": "%"}, {"measurement": "%Inh", "setting": "PCTK3", "result": 0, "unit": "%"}, {"measurement": "%Inh", "setting": "PDGFRA", "result": 6, "unit": "%"}, {"measurement": "%Inh", "setting": "PDGFRB", "result": 51, "unit": "%"}, {"measurement": "%Inh", "setting": "PDPK1", "result": 4, "unit": "%"}, {"measurement": "%Inh", "setting": "PFTAIRE2", "result": 16, "unit": "%"}, {"measurement": "%Inh", "setting": "PFTK1", "result": 11, "unit": "%"}, {"measurement": "%Inh", "setting": "PHKG1", "result": 15, "unit": "%"}, {"measurement": "%Inh", "setting": "PHKG2", "result": 0, "unit": "%"}, {"measurement": "%Inh", "setting": "PIK3C2B", "result": 0, "unit": "%"}]}
{"smiles": "Cn1ccc2ncnc(Oc3ccc(NC(=O)Nc4cc(C(C)(C)C)on4)c(Cl)c3)c21", "values": [{"measurement": "%Inh", "setting": "PCTK2", "result": 8, "unit": "%"}, {"measurement": "%Inh", "setting": "PCTK3", "result": 7, "unit": "%"}, {"measurement": "%Inh", "setting": "PDGFRA", "result": 98.9, "unit": "%"}, {"measurement": "%Inh", "setting": "PDGFRB", "result": 100, "unit": "%"}, {"measurement": "%Inh", "setting": "PDPK1", "result": 0, "unit": "%"}, {"measurement": "%Inh", "setting": "PFTAIRE2", "result": 9, "unit": "%"}, {"measurement": "%Inh", "setting": "PFTK1", "result": 0, "unit": "%"}, {"measurement": "%Inh", "setting": "PHKG1", "result": 3, "unit": "%"}, {"measurement": "%Inh", "setting": "PHKG2", "result": 9, "unit": "%"}, {"measurement": "%Inh", "setting": "PIK3C2B", "result": 7, "unit": "%"}]}
{"smiles": "CC(=O)c1c(-c2ccncc2)[nH]c(-c2ccncc2)c1C", "note": "[GW493036]", "values": [{"measurement": "%Inh", "setting": "PCTK2", "result": 0, "unit": "%"}, {"measurement": "%Inh", "setting": "PCTK3", "result": 54, "unit": "%"}, {"measurement": "%Inh", "setting": "PDGFRA", "result": 0, "unit": "%"}, {"measurement": "%Inh", "setting": "PDGFRB", "result": 7, "unit": "%"}, {"measurement": "%Inh", "setting": "PDPK1", "result": 0, "unit": "%"}, {"measurement": "%Inh", "setting": "PFTAIRE2", "result": 0, "unit": "%"}, {"measurement": "%Inh", "setting": "PFTK1", "result": 26, "unit": "%"}, {"measurement": "%Inh", "setting": "PHKG1", "result": 0, "unit": "%"}, {"measurement": "%Inh", "setting": "PHKG2", "result": 0, "unit": "%"}, {"measurement": "%Inh", "setting": "PIK3C2B", "result": 0, "unit": "%"}]}
{"smiles": "c1ccc(Oc2ccc(Nc3ccnc4ccc(-c5ccccn5)cc34)cc2)cc1", "note": "[GW407034]", "values": [{"measurement": "%Inh", "setting": "PCTK2", "result": 0, "unit": "%"}, {"measurement": "%Inh", "setting": "PCTK3", "result": 17, "unit": "%"}, {"measurement": "%Inh", "setting": "PDGFRA", "result": 0, "unit": "%"}, {"measurement": "%Inh", "setting": "PDGFRB", "result": 34, "unit": "%"}, {"measurement": "%Inh", "setting": "PDPK1", "result": 0, "unit": "%"}, {"measurement": "%Inh", "setting": "PFTAIRE2", "result": 0, "unit": "%"}, {"measurement": "%Inh", "setting": "PFTK1", "result": 15, "unit": "%"}, {"measurement": "%Inh", "setting": "PHKG1", "result": 0, "unit": "%"}, {"measurement": "%Inh", "setting": "PHKG2", "result": 0, "unit": "%"}, {"measurement": "%Inh", "setting": "PIK3C2B", "result": 4, "unit": "%"}]}
